Each structure is given as a SMILES string. Records with an inconclusive call do not appear. Where a call stands in place of a potency, no number is given. The source made the active and inactive calls. The call rests on the fitted dose curve; in most records, active means well fitted inhibition curve with a large enough effect; inconclusive means small, poorly fitted or top-dose-only effect, or effect the other way; inactive means flat fitted curve, though single readings scatter.

The results in this text go back to PubChem BioAssay (NCATS).
Potency means the concentration at half of the fitted maximal effect.

The target of this assay is ATP-dependent 6-phosphofructokinase (Trypanosoma brucei brucei) (UniProt O15648). The experiment in a line: qHTS Assay to Find Inhibitors of T. brucei phosphofructokinase: hit validation (AID 492961). Conditions: T. brucei PFK, ADP-Glo luminescence; series mostly up to 51.4 µM. Put shortly: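 Measures ADP output of PFK (1.25 nM) at 0.1 mM ATP, 0.5 mM F6P, pH 8.0 TEA buffer with 5 mM MgCl2. No-enzyme wells define full inhibition; uninhibited enzyme wells define zero.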
Sequence of ATP-dependent 6-phosphofructokinase (Trypanosoma brucei brucei) (O15648 whole entry, looked up): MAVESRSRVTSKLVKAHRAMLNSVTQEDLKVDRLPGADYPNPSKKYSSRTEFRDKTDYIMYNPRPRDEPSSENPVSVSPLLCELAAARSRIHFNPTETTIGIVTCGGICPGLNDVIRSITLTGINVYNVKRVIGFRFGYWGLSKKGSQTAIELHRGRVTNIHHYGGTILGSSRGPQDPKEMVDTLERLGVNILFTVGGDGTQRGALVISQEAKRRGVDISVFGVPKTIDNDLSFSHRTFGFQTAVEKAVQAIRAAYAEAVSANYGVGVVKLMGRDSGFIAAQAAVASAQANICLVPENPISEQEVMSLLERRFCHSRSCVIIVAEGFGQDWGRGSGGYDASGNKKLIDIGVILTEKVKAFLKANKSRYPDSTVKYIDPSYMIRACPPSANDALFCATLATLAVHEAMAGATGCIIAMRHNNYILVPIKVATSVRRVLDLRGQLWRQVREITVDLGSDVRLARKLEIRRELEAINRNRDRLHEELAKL
As for `O=[N+]([O-])c1ccc(F)c([N+](=O)[O-])c1`, the Potency entry was “inactive”.

Turning to `CCCCCCCCOC(=O)c1ccccc1C(=O)OCCCCCCCC`, the Potency result is “inactive”.

In the case of `ClCC1CO1` (centres undefined), the Potency result is “inactive”.

As for `COC1=CC=C2[C@H]3Cc4ccc(OC)c5c4[C@@]2(CCN3C)[C@H]1O5`, the Potency entry is “inactive”.

Regarding `CC[N+](C)(CC)CCOC(=O)C(O)(c1ccccc1)c1ccccc1`, the Potency result was “inactive”.

Take `CCON=O`: the Potency result was “inactive”.

Turning to `Clc1ccc(Cl)cc1`, the Potency result was “inactive”.

Turning to `O[C@H]1[C@H]2[C@H](O)CCCN2C[C@H]1O`, the Potency result is “inactive”.

In the case of `CN1CCCC(=C(c2cccs2)c2cccs2)C1`, the Potency result is “inactive”.

As to `CC(Cc1ccccc1)NC=O` (centres undefined), the Potency result is “inactive”.

Take `CNC1(c2ccccc2Cl)CCCCC1=O` (centres undefined): the Potency entry is “inactive”.

As to `CCOP(=O)(OCC)O/C(=C/Cl)c1ccc(Cl)cc1Cl`, the Potency entry was “inactive”.

As for `O=C(CCl)c1ccc(Oc2ccc(C(=O)CCl)cc2)cc1`, the Potency result was “inactive”.

Turning to `O=[N+]([O-])C(Br)(CO)CO`, the Potency is 8.91 µM (active).

Regarding `CN1c2ccccc2C(NCCCCCCC(=O)O)c2ccc(Cl)cc2S1(=O)=O` (centres undefined), the Potency entry is “inactive”.

For `CCC(C)(S(=O)(=O)CC)S(=O)(=O)CC`, the Potency result is “inactive”.

For the compound `O=C(O)C(Cl)(Cl)Cl`, the Potency entry was “inactive”.

As to `O=[N+]([O-])c1ccccc1`, the Potency result is “inactive”.

`S=C(S)N1CCNCC1`: the Potency result was “inactive”.

As for `CCN(CC)C(=O)/C(Cl)=C(\C)OP(=O)(OC)OC`, the Potency entry was “inactive”.

As for `CC(=O)OC1CN2CCC1CC2` (centres undefined), the Potency result is “inactive”.

Take `c1cc2c(c(NC3=NCCN3)c1)CCCC2`: the Potency entry is “inactive”.

Regarding `C#CC(C)(O)CC` (centres undefined), the Potency result is “inactive”.

`CCC(=O)O[C@@](Cc1ccccc1)(c1ccccc1)[C@@H](C)CN(C)C`: the Potency entry was “inactive”.

Take `CNC(=O)Oc1ccccc1C(=O)Nc1ccccc1`: the Potency result was “inactive”.

Consider `ClC(Cl)(Cl)Cl`, for which the Potency result was “inactive”.

As for `CCCCCl`, the Potency entry was “inactive”.

As to `C[C@]12CCC(=O)C[C@@H]1CC[C@@H]1[C@@H]2CC[C@]2(C)[C@@H](O)CC[C@@H]12`, the Potency result was “inactive”.

In the case of `CCCC(C)C1(CC)C(=O)NC(=O)NC1=O` (centres undefined), the Potency result is “inactive”.

Consider `O=C(NC(=O)c1c(F)cccc1F)Nc1ccc(Cl)c(Oc2ncc(C(F)(F)F)cc2Cl)c1`, for which the Potency result is “inactive”.

As for `Oc1cccc[c]1[Hg][Cl]`, the Potency was 5.62 µM (active).

Regarding `c1ccc2sc(SNC3CCCCC3)nc2c1`, the Potency entry was “inactive”.

`Clc1ccccc1Cl`: the Potency entry is “inactive”.

With `CC(C)Nc1ccc(Nc2ccccc2)cc1`, the Potency result is “inactive”.

For `S=C=S`, the Potency result is “inactive”.

For the compound `CCC1(c2ccccc2)C(=O)NC(=O)NC1=O`, the Potency result is “inactive”.

As to `c1csc(C2(N3CCCCC3)CCCCC2)c1`, the Potency entry is “inactive”.

With `O=C/C=C/c1ccccc1`, the Potency entry was “inactive”.

In the case of `O=[N+]([O-])c1cc(I)c(O)c(I)c1`, the Potency entry was “inactive”.
